# In ChEMBL document CHEMBL1961873, “Compounds: GSK PKIS; Assays: Nanosyn kinase panel” (2012):
# Where “and” joins values, the source holds several entries; their conditions need not be identical. Identical values can stand only once.
# Legend:
# [1] = molecular target: Leukocyte tyrosine kinase receptor (Homo sapiens) (UniProt P29376); conditions: at 1 µM;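 further: each value is the mean inhibition of LTK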
# [2] = molecular target: Tyrosine-protein kinase Lyn (Homo sapiens) (UniProt P07948); conditions: at 0.1 µM
# [3] = molecular target: Tyrosine-protein kinase Lyn (Homo sapiens) (UniProt P07948); conditions: at 1 µM
# [4] = molecular target: Tyrosine-protein kinase Lyn (Homo sapiens) (UniProt P07948); conditions: at 0.1 µM; remark: listed apart in the source
# [5] = molecular target: Tyrosine-protein kinase Lyn (Homo sapiens) (UniProt P07948); conditions: at 1 µM; remark: listed apart in the source
# [6] = molecular target: T1, Tyrosine-protein kinase Mer (Homo sapiens) (UniProt Q12866); conditions: at 0.1 µM
# T1 sequence (whole entry): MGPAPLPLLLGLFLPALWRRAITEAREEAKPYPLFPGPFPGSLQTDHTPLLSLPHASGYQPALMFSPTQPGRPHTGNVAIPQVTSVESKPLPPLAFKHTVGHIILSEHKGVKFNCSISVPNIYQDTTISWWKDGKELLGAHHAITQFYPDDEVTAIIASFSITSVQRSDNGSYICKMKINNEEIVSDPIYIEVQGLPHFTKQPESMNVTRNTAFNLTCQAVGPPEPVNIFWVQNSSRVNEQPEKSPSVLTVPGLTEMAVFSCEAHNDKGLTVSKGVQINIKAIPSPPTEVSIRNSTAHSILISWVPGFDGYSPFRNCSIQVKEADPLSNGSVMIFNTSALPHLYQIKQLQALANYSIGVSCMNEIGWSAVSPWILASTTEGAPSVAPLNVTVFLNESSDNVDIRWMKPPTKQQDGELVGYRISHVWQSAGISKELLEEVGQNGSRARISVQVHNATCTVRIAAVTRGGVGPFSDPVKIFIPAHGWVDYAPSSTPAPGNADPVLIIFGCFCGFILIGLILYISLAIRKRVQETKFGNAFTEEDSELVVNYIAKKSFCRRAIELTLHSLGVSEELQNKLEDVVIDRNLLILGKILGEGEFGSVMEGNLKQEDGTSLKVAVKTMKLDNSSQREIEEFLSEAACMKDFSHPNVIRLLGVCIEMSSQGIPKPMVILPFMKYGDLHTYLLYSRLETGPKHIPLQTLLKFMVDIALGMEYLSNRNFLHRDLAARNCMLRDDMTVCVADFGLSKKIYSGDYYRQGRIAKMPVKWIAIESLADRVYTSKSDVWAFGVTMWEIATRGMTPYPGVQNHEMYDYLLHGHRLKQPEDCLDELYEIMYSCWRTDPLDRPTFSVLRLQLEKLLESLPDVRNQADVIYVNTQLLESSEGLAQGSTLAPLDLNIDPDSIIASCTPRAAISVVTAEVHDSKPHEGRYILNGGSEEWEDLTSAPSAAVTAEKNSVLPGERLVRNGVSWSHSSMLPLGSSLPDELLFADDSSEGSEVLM
# [7] = molecular target: T1, Tyrosine-protein kinase Mer (Homo sapiens); conditions: at 1 µM
# [8] = molecular target: Hepatocyte growth factor receptor (Homo sapiens) (UniProt P08581); conditions: at 0.1 µM
# [9] = molecular target: Hepatocyte growth factor receptor (Homo sapiens) (UniProt P08581); conditions: at 1 µM
# [10] = molecular target: T2, Muscle, skeletal receptor tyrosine-protein kinase (Homo sapiens) (UniProt O15146); conditions: at 0.1 µM
# T2 sequence (whole entry): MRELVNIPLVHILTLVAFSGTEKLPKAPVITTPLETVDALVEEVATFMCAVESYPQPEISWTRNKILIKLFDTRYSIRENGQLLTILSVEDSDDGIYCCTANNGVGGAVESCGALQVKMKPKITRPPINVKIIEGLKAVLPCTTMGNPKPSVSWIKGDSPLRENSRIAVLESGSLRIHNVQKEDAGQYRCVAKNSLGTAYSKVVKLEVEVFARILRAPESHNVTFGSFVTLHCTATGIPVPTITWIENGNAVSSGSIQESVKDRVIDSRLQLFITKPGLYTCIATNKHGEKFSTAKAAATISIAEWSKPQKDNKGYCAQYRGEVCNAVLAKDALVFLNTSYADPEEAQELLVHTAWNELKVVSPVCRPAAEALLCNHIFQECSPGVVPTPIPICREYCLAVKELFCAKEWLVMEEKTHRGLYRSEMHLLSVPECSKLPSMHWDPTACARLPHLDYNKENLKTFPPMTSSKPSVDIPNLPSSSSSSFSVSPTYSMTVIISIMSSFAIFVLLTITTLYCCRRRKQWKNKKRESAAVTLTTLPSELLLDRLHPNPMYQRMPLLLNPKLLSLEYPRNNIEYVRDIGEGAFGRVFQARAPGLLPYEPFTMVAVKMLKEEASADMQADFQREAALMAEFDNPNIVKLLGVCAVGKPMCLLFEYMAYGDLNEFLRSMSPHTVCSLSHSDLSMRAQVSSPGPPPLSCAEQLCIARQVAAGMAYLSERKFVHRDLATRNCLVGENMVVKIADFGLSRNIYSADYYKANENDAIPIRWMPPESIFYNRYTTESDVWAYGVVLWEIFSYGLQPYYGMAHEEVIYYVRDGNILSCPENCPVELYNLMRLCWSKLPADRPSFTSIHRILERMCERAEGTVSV
# [11] = molecular target: T2, Muscle, skeletal receptor tyrosine-protein kinase (Homo sapiens); conditions: at 1 µM
# [12] = molecular target: Platelet-derived growth factor receptor alpha (Homo sapiens) (UniProt P16234); conditions: at 0.1 µM
# [13] = molecular target: Platelet-derived growth factor receptor alpha (Homo sapiens) (UniProt P16234); conditions: at 1 µM
# [14] = tested on: Platelet-derived growth factor receptor alpha (Homo sapiens), P16234 [D842V]; conditions: at 0.1 µM
# [15] = tested on: Platelet-derived growth factor receptor alpha (Homo sapiens), P16234 [D842V]; conditions: at 1 µM
# [16] = tested on: Platelet-derived growth factor receptor alpha (Homo sapiens), P16234 [T674I]; conditions: at 0.1 µM
# [17] = tested on: Platelet-derived growth factor receptor alpha (Homo sapiens), P16234 [T674I]; conditions: at 1 µM
# [18] = tested on: Platelet-derived growth factor receptor alpha (Homo sapiens), P16234 [V561D]; conditions: at 0.1 µM
# [19] = tested on: Platelet-derived growth factor receptor alpha (Homo sapiens), P16234 [V561D]; conditions: at 1 µM
# [20] = molecular target: Platelet-derived growth factor receptor beta (Homo sapiens) (UniProt P09619); conditions: at 0.1 µM;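 further: reported value is the mean percent inhibition of the kinase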
# Sequence of Platelet-derived growth factor receptor beta (Homo sapiens) (P09619 whole entry): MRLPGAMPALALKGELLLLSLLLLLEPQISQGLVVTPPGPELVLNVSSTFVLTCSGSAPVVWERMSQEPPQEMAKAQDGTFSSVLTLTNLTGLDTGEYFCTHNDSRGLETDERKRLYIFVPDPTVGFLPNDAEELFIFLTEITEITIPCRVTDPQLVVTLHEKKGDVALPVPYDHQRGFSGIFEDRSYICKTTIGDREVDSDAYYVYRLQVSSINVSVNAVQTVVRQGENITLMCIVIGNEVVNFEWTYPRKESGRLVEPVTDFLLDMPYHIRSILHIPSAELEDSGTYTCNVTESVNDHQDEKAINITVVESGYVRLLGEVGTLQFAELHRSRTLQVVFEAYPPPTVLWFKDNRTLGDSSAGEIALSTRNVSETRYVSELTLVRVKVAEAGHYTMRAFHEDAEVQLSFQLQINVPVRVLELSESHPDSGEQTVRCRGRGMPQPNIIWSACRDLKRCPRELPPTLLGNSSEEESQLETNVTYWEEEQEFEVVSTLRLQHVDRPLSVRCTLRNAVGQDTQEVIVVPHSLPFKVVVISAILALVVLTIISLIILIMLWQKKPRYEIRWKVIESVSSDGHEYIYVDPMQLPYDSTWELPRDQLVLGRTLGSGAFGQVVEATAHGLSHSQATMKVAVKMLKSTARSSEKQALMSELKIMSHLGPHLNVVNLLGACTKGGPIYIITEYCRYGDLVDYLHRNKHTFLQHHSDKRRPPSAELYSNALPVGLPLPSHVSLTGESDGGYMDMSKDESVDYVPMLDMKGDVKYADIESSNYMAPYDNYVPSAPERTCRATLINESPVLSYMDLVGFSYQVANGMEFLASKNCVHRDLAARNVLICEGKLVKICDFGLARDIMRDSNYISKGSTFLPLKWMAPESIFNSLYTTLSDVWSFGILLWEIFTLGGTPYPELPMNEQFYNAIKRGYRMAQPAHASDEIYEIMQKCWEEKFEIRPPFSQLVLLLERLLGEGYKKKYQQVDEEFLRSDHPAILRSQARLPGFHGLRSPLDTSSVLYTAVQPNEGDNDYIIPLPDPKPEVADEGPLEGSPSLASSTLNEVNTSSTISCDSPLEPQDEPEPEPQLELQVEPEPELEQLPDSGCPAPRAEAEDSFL
# Sequence of Hepatocyte growth factor receptor (Homo sapiens) (P08581 whole entry): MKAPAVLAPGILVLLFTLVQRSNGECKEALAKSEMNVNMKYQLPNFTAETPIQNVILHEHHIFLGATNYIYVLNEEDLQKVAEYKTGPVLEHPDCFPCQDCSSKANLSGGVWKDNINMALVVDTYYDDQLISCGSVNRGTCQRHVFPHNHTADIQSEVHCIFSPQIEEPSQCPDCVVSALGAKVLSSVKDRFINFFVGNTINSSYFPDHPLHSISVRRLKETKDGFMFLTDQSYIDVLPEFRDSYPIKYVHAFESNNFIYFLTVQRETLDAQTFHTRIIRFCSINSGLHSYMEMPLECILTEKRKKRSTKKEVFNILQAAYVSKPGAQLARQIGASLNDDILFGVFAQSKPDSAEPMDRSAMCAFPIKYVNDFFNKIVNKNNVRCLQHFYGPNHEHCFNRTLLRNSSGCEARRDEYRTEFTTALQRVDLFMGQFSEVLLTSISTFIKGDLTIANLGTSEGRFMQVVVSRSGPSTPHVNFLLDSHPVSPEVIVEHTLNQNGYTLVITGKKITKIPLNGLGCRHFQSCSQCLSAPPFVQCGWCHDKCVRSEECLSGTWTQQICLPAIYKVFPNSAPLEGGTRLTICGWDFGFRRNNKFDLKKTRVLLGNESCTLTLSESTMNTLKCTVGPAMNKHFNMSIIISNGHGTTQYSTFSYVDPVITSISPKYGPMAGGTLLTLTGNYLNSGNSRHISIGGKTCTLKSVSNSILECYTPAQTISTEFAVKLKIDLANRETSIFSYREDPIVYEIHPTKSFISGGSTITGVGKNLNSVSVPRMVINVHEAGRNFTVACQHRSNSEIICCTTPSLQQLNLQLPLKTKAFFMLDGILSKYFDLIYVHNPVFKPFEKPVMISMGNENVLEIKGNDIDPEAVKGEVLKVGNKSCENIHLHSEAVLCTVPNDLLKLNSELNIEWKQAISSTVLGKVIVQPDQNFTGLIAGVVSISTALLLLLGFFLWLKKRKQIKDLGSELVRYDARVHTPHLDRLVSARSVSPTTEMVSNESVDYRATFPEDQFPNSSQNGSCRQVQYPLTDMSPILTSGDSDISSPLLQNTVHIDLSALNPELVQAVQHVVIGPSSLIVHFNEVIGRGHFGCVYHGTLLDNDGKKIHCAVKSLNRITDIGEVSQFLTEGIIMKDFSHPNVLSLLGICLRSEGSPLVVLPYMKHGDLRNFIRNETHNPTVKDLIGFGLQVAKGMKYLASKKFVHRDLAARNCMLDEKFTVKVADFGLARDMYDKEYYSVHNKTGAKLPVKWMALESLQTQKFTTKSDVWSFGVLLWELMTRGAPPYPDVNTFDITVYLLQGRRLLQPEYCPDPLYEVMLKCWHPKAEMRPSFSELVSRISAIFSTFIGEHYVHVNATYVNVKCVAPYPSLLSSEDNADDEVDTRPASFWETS
# Sequence of Tyrosine-protein kinase Lyn (Homo sapiens) (P07948 2-512 limits assumed): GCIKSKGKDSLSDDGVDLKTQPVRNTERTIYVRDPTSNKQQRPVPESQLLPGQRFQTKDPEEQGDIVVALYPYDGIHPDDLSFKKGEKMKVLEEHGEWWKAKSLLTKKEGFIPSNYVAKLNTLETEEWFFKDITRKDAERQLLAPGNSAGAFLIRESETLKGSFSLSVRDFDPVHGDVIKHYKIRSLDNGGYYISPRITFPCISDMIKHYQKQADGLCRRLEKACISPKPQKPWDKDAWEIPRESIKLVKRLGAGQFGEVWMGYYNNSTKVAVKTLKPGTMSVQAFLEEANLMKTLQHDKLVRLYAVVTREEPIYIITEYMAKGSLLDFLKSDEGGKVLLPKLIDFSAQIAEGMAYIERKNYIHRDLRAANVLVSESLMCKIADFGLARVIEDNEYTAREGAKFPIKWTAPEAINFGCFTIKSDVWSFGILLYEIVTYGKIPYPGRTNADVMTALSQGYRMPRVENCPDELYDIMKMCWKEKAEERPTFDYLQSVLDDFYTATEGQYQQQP
# Sequence of Platelet-derived growth factor receptor alpha (Homo sapiens), P16234 [V561D] (P16234 whole entry V561D): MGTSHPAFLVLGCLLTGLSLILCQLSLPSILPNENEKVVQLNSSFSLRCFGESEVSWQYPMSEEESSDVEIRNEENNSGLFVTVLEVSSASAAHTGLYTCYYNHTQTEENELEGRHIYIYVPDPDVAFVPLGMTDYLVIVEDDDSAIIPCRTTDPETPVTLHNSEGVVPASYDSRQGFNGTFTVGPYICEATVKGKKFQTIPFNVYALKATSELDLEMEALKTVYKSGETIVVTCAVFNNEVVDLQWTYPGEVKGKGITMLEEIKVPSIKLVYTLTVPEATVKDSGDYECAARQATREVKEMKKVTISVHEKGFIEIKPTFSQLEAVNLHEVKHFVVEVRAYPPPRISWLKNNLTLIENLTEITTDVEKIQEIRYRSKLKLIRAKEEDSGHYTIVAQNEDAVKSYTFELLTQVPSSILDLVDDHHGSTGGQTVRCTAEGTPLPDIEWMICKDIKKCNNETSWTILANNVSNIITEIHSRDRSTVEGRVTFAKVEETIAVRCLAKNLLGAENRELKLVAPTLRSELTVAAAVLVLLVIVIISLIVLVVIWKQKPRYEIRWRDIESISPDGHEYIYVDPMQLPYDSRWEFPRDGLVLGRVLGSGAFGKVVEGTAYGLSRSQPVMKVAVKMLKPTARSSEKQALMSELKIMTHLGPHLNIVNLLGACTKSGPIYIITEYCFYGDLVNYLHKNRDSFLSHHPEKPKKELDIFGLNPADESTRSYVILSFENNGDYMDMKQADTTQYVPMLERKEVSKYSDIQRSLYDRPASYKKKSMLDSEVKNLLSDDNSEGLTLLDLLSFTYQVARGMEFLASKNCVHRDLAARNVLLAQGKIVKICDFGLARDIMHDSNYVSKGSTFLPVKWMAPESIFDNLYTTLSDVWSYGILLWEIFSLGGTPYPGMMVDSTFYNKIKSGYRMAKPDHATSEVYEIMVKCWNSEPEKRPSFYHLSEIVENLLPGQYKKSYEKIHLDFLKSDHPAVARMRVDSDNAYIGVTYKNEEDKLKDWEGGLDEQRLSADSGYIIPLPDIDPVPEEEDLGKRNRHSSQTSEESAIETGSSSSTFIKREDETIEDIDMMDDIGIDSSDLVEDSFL
# Sequence of Leukocyte tyrosine kinase receptor (Homo sapiens) (P29376 whole entry): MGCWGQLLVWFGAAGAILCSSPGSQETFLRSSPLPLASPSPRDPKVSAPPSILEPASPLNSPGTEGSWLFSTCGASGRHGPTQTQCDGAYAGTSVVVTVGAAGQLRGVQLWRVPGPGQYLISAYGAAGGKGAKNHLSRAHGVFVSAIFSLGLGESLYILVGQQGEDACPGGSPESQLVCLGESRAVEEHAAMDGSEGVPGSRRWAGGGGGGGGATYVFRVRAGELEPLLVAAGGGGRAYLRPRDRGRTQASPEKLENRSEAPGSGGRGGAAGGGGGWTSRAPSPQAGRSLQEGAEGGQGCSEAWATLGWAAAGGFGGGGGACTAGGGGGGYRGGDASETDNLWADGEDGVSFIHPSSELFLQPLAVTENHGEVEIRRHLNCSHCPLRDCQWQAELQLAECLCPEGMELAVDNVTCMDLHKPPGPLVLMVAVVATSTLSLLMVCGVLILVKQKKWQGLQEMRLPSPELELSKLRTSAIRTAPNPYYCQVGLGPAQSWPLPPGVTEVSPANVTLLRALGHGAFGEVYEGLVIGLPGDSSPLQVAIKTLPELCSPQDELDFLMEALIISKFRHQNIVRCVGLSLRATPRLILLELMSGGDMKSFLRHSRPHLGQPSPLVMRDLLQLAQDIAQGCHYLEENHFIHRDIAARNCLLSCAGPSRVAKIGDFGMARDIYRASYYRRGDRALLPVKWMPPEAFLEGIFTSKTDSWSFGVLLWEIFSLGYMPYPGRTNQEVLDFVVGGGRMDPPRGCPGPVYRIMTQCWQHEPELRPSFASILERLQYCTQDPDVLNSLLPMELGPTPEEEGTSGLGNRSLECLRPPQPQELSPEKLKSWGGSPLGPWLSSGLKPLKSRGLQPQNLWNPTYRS
Structure (SMILES),inhibition [1],inhibition [2],inhibition [3],inhibition [4],inhibition [5],inhibition [6],inhibition [7],inhibition [8],inhibition [9],inhibition [10],inhibition [11],inhibition [12],inhibition [13],inhibition [14],inhibition [15],inhibition [16],inhibition [17],inhibition [18],inhibition [19],inhibition [20]
O=C(O[C@H]1CN[C@H](C#Cc2cc3ncnc(Nc4ccc5c(ccn5Cc5cc(F)ccc5F)c4)c3s2)C1)N1CCOCC1,4.15%,4.33%,6.23%,2.03%,1.87%,1.34%,3.33%,7.21%,10.8%,2.87%,4.92%,6.05%,12.3%,2.95%,3.49%,5.88%,6.54%,7.32%,5.97%,2.48%
NS(=O)(=O)c1ccc(N/N=C2\C(=O)Nc3cccc(CCc4ccncc4)c32)cc1,1.43%,2.64%,6.56%,2.69%,5.45%,2.62%,3.17%,10.5%,15.4%,12.2%,24.2%,33.5%,60.7%,16.9%,58.5%,6.75%,34.6%,26.3%,72.3%,29.6%
c1cnn2ncc(-c3ccnc(NCCCN4CCOCC4)n3)c2c1,2.33%,5.49%,3.64%,2.77%,0.53%,3.19%,-0.16%,-0.1%,0.15%,2.04%,0.6%,5.5%,6.66%,0.88%,3.59%,3.47%,5.82%,3.16%,2.82%,0.52%
CS(=O)(=O)Nc1ccc(-c2ccc3c(NC(=O)C4CC4)n[nH]c3c2)cc1,3.75%,3.8%,4.62%,2.46%,3.58%,0.84%,3.15%,6.7%,-3.22%,3.2%,7.76%,12.9%,28.5%,3.79%,10.3%,4.77%,4.09%,5.95%,26.5%,3.96%
Cc1cc(O)cc(C)c1/C=C/c1cncc(C(N)=O)c1,3.91%,14.8%,61%,10.4%,57%,1.5%,2.49%,0.96%,6.76%,3.77%,3.91%,13%,39.4%,3.88%,16.3%,4.15%,4.33%,21%,55.5%,9.04%
COc1c(C(N)=O)cc(-c2ccc(Cl)cc2)cc1-c1ccc(S(N)(=O)=O)cc1,6.74%,5.65%,6.7%,3.05%,3.95%,2.2%,6.71%,10.9%,5.98%,2.39%,7.45%,3.49%,9.97%,2.3%,2.99%,2.39%,4.51%,3.68%,5.56%,2.5%
NS(=O)(=O)c1cccc(N/C=C2\C(=O)Nc3ccccc32)c1,10.6%,5.77%,11.6%,3.69%,8.12%,3.46%,8.24%,4.45%,6.92%,4.44%,12.1%,7.39%,26.2%,4.57%,15.1%,9.22%,46.1%,5.48%,31.2%,4.88%
COC(=O)Nc1nc2ccc(Oc3ccc(NC(=O)Nc4cc(C(F)(F)F)ccc4F)cc3)cc2s1,2.2%,28.7%,70.5%,22.6%,66.5%,0.03%,4.8%,9.69%,34.6%,76.3%,85.6%,70.3%,83.5%,5.8%,22.8%,41.6%,92%,74.8%,93.7%,20.2%
COc1cccc(Nc2nccc(-c3cnn4ncccc34)n2)c1,18.2%,5.3%,16.9%,3.27%,11.3%,1.29%,12.1%,3.9%,12.1%,2.83%,25.3%,14.3%,49.3%,6.1%,47.1%,12.6%,80.7%,26.4%,64.1%,23.9%
CNC(=O)c1sc(-n2cnc3cc(OC)c(OC)cc32)cc1OCc1ccccc1C(F)(F)F,3.95%,3.05%,8.91%,4.12%,7.2%,0.56%,2.64%,1.53%,3.89%,2.71%,2.82%,17.2%,59.7%,3.81%,28%,4.17%,9.43%,7.81%,44.8%,9.81%
CC1(C)CC(n2cnc(-c3ccc(F)cc3)c2-c2ccnc(N)n2)CC(C)(C)N1,0.76%,0.33%,2.44%,-0.62%,0.86%,0.86%,3.06%,-5.05%,5.56%,0.69%,5.42%,3.29%,5.34%,1.19%,0.18%,2.4%,4.71%,-0.6%,3.08%,5.64%
Fc1ccc(Nc2nccc(-c3c(-c4ccc(C(F)(F)F)cc4)nn4ncccc34)n2)cc1F,3.06%,2.77%,2.13%,1.22%,0.38%,3.18%,2.81%,4.74%,4.74%,2.34%,2.81%,8.86%,7.72%,–,4.26%,4.35%,6.66%,3.46%,2.39%,2.15%
CN1CCC(C(=O)Nc2n[nH]c3nc(-c4ccc(O)cc4)c(Br)cc23)CC1,50.1% and 45.5%,4.2% and 2.89%,8.89% and 2.99%,2.55% and 3.95%,6.26% and 2.78%,1.28% and 4.74%,4.17% and 6.1%,3.13% and 11.9%,14.2% and 6.92%,2.28% and 1.53%,9.34% and 7.11%,5.64% and 6.91%,27.9% and 21.1%,2.54% and 0.22%,16.3% and 9.77%,5.57% and 1.83%,9.37% and 7.73%,5.98% and 2.37%,19.9% and 16.1%,7.32% and 7.22%
